Pf growth 96h: Primary qHTS for delayed death inhibitors of the malarial parasite plastid, 96 hour incubation; AID 504834, 2011; actives 6.9% (n = 320,000); Potency, µM (top dose mostly 28.7 µM), most hits filed as inhibitors; P. falciparum luciferase reporter growth, 96 h
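Erythrocytes infected with luciferase-expressing P. falciparum were dispensed at 2% hematocrit and 0.05% parasitemia (final), then incubated with compounds 96 hours at 37 C in 5% CO2. Luminescence after detection reagent addition reported growth.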
SARS PLP yeast: qHTS of Yeast-based Assay for SARS-CoV PLP | Potency, µM (doses to about 32.9 µM), usual class: activators | S. cerevisiae expressing SARS-CoV PLpro, growth rescue | actives 0.19% (n = 330,000); calls by dose curve; also: nearly all actives have a fitted effect of over 55% in size
AMA1-RON2 inh: qHTS for Inhibitors of AMA1-RON; Towards Development of Antimalarial Drug Lead: Primary Screen | AlphaScreen AMA1-biotinylated RON2 peptide binding | Potency, µM (top dose mostly 58.2 µM), actives largely listed as inhibitors | actives 0.2% (n = 360,000) | AID 720542, 2013; also: nearly all actives have a fitted effect of over 45% in size
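AMA1 (3D7) with his tag at 25 nM final met compounds first, then biotinylated RON2 peptide at 25 nM; detection used donor plus acceptor beads, 10 µg/mL apiece, read by AlphaScreen after 30 min at room temperature.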
HCV inh: qHTS Assay for Inhibitors of Hepatitis C Virus (HCV); Huh7.5.1 HCVcc-Cre infection, luciferase reporter, 44 h; Potency, µM (top dose mostly 41.8 µM), hits mostly inhibitors; actives 3.4% (n = 340,000)
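After 44 h co-culture of compound, cells and HCVcc-Cre (~0.5 moi), substrate is added for 15 min at room temperature and luciferase measured over 15 sec. Cells were seeded at 1,000/well and pre-cultured 4 h.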
NS1 function inh: qHTS Assay for Inhibitors of Influenza NS1 Protein Function | Potency, µM (titrated, usually from 46.1 µM) | actives 0.4% (n = 270,000) | AID 2326, 2010; calls by dose curve; also: actives are rising curves; nearly all actives have a fitted effect of over 50% in size
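OD600 was taken as the measure of yeast growth restored by compound in an NS1-expressing S. cerevisiae strain. Cells had been washed out of glucose medium and diluted 1:100 into galactose -URA medium, pH 6.0.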
Pf growth 48h: Primary qHTS for delayed death inhibitors of the malarial parasite plastid, 48 hour incubation; P. falciparum luciferase growth in erythrocytes, 48 h; Potency, µM (doses to about 28.7 µM), most hits filed as inhibitors; actives 5.9% (n = 310,000)
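Cell-based growth assay: transgenic P. falciparum expressing firefly luciferase, cultured in red cells within RPMI 1640 containing 0.5% w/v Albumax, 24 mM bicarbonate and gentamycin. A drop in luciferase activity indicates inhibition.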
Large screens that a line does not name were inactive. A selection: hits, their analogues and other compounds. The true share with any hit is near 12%. Unless noted, calls follow the shape of the dose curve; as a rule, active = well fitted curve in the direction sought with a large enough effect; inconclusive = small, poorly fitted or top-dose-only effect, or another doubt; inactive = no such curve, though single readings can be large; an effect the other way counts as inactive or inconclusive.

Cn1ncc2c(Nc3cccc([N+](=O)[O-])c3)ncnc21	none
Cc1ccc2c(c1)-c1c(cnn1CC(=O)Nc1ccccc1N1CCN(C)CC1)CO2	Pf growth 48h 10.4µM
COc1ccc(S(=O)(=O)N(C)C)cc1NC(=O)CN1CCN(C(=O)C2CC2)CC1	HCV inh 10µM (no result: NS1 function inh)
CN1c2ccccc2C(C)(C)C12C=Cc1cc(O)ccc1O2 (configuration not stated)	Pf growth 96h inconclusive, AMA1-RON2 inh inconclusive, HCV inh 5.6µM, Pf growth 48h inconclusive
COc1ccccc1Nc1c2ccccc2nc2ccccc12	Pf growth 96h 2.3µM, HCV inh 10µM, Pf growth 48h 7.4µM
CC(Sc1nnc(COc2ccc(Cl)cc2)n1Cc1ccco1)C(=O)N1CCNC1=O (configuration not stated)	Pf growth 96h 8.3µM, Pf growth 48h inconclusive (no result: NS1 function inh)
CN(C)c1ccc(/C=C/C(=O)c2ccccc2O)cc1	AMA1-RON2 inh 14µM (no result: NS1 function inh)
Cc1ccc(-n2c(-c3cccs3)nc3nc4ccccc4nc32)cc1	Pf growth 96h 2.94µM (no result: AMA1-RON2 inh)
CCCC(NCC(O)COc1ccc(-c2ccccc2)cc1)c1ccccc1 (configuration not stated)	Pf growth 96h inconclusive, HCV inh 11.2µM, Pf growth 48h inconclusive
CCCOc1ccc(C(=O)Nc2ccc(CN3CCOCC3)cc2)cc1	Pf growth 96h inconclusive, HCV inh inconclusive
COc1ccc(N2C(=O)CCC(C(=O)NCc3ccccn3)C2c2ccc(OC)c(OC)c2)cc1 (configuration not stated)	Pf growth 96h 4.7µM
Cc1ccc(CN2CCC(CNC(=O)c3ccc(NC(=O)C4=CSCCO4)cc3)CC2)cc1	Pf growth 96h inconclusive, HCV inh 13µM, Pf growth 48h inconclusive
CCC1Oc2ccc(C)cc2N(CC(=O)N2CCOCC2)C1=O (configuration not stated)	Pf growth 96h inconclusive
COc1cccc(CNC(=O)C(=O)NCC(c2ccco2)N2CCOCC2)c1 (configuration not stated)	Pf growth 96h inconclusive
COC(=O)N/N=C/c1ccc([N+](=O)[O-])s1	Pf growth 96h 8.3µM, HCV inh inconclusive, Pf growth 48h 15µM
COc1cc(OC)c2c(-c3ccccc3)cc(=O)oc2c1	Pf growth 48h inconclusive
CC(=O)NC12CC3CC(C1)CC(C(=O)OCC(=O)Nc1c(F)cccc1F)(C3)C2	Pf growth 96h 6.6µM, Pf growth 48h inconclusive (no result: NS1 function inh)
CC1=C/C(=N\NC(=S)Nc2cccnc2)CC(C)(C)C1	Pf growth 96h 2.9µM, Pf growth 48h inconclusive (no result: NS1 function inh)
COc1ccc(NC(=O)CCCNC(=O)Cn2cnc3sc4c(c3c2=O)CCCC4)c(OC)c1	none
CC(C)(C)c1ccc(NC(=O)c2c(F)cccc2Cl)cc1	Pf growth 96h 9.3µM, HCV inh inconclusive, Pf growth 48h inconclusive
Cc1cc(=O)oc2c3c(cc(OCC(=O)NC(C)C)c12)OC(C)(C)CC3	Pf growth 96h inconclusive, HCV inh inconclusive, Pf growth 48h 9.3µM
CC(=O)N1CCc2cc(S(=O)(=O)NCCC(=O)Nc3cccc(C)c3C)ccc21	Pf growth 96h 3.7µM, Pf growth 48h inconclusive
CSc1ccc(C(O)c2ncc(-c3ccccc3F)[nH]2)cc1 (configuration not stated)	none (no result: Pf growth 96h, SARS PLP yeast, HCV inh, NS1 function inh, Pf growth 48h)
Cc1cc(Nc2cccc(Cl)c2)nc(NCc2ccccc2)n1	Pf growth 96h 0.47µM, SARS PLP yeast inconclusive, HCV inh inconclusive, Pf growth 48h 0.74µM
COCCNC(=O)C(c1ccc(F)cc1)N(C(=O)CCC(=O)Nc1nccs1)c1ccc(C)cc1 (configuration not stated)	Pf growth 48h inconclusive
Cc1ccccc1CN1CCN(C2CCC2)CC1CCO (configuration not stated)	Pf growth 96h 14.7µM
COc1ccc(N2CCC(CNC(=S)Nc3c(C)cc(C)cc3C)C2)cc1 (configuration not stated)	Pf growth 96h inconclusive, HCV inh inconclusive, Pf growth 48h 11.7µM
CCCCOC(=O)Cn1c(=O)c2c(nc(Br)n2Cc2ccccc2)n(C)c1=O	Pf growth 96h inconclusive, HCV inh inconclusive, Pf growth 48h 9.28µM
OC[C@@H]1CN(Cc2ccco2)C[C@H](n2cnc3c(NCc4ccc(F)cc4)ncnc32)O1	none (no result: Pf growth 96h, SARS PLP yeast, HCV inh, NS1 function inh, Pf growth 48h)
O=S(=O)(NCCOc1ccccc1F)c1cccc(Br)c1	none (no result: NS1 function inh)
Cc1cccc(NC(=O)CNC(=O)CSc2nnc(C(F)(F)F)n2C)c1C	none (no result: NS1 function inh)
O=C1COc2ccc(-c3csc(=Nc4ccc(OC(F)F)cc4)n3CC3CCCO3)cc2N1 (configuration not stated)	Pf growth 96h inconclusive, HCV inh inconclusive, Pf growth 48h inconclusive
O=C(NC(CSC(=O)c1ccccc1)C(=O)O)OCc1ccccc1 (configuration not stated)	none (no result: Pf growth 96h, SARS PLP yeast, NS1 function inh, Pf growth 48h)
COCCNCC(=O)Nc1nc(C)cs1	none (no result: NS1 function inh)
Cc1ccc(S(=O)(=O)NCc2ccc(C(=O)N3CCN(c4ccccn4)CC3)cc2)cc1	Pf growth 96h inconclusive, HCV inh inconclusive, Pf growth 48h inconclusive
COc1cc(OC)c2c(-c3ccccc3)cc(=O)oc2c1C(CCN1CCCCC1)c1ccc(N(C)C)cc1 (configuration not stated)	Pf growth 96h inconclusive, AMA1-RON2 inh 25µM, Pf growth 48h 10µM
O=C(NCC1CCCCC1)C1(CC2CC(c3cccc(Br)c3)=NO2)CCNCC1 (configuration not stated)	Pf growth 96h inconclusive, HCV inh inconclusive
COc1ccc(N2CCc3c(C)nc4c(OC)cccc4c32)cc1	Pf growth 96h inconclusive, HCV inh inconclusive, Pf growth 48h inconclusive (no result: NS1 function inh)
Cc1ccc(-c2ccc(/C=N/O)o2)cc1[N+](=O)[O-]	none (no result: NS1 function inh)
CC(=O)c1ccc(NC(=O)CN2CCN(S(=O)(=O)c3ccc4ccccc4c3)CC2)cc1	HCV inh inconclusive, Pf growth 48h inconclusive (no result: NS1 function inh)
C=C(C)COc1ccc(-c2ncncc2Oc2ccc(OC)cc2)c(O)c1	Pf growth 48h 3.7µM (no result: Pf growth 96h)
CCCc1cc(NCCCO)n2c(nc3ccccc32)c1C#N	Pf growth 96h 3.3µM, HCV inh inconclusive, Pf growth 48h inconclusive
c1ccc(N/N=C(\Cc2nc3ccccc3[nH]2)c2ccccc2)cc1	Pf growth 96h inconclusive
Cc1ccc(N(Cc2cc(=O)[nH]c3ccccc23)C(=O)CCl)c(C)c1	Pf growth 96h 6.6µM, HCV inh inconclusive, Pf growth 48h 9.3µM
Cc1cccc(C)c1NC(=O)CNC(=O)CNC(=O)c1ccc2c(c1)OCO2	none (no result: NS1 function inh)
COc1cc(NC(=O)C2(C)CCCN(C(C)C)C2)cc(OC)c1OC (configuration not stated)	none (no result: Pf growth 96h, SARS PLP yeast, HCV inh, NS1 function inh, Pf growth 48h)
CCC(C)(C)n1nnnc1C(c1cc2cc(C)cc(C)c2[nH]c1=O)N1CCCC1 (configuration not stated)	Pf growth 96h inconclusive, HCV inh inconclusive, NS1 function inh inconclusive, Pf growth 48h 5.9µM

Screening data deposited in PubChem by National Center for Advancing Translational Sciences (NCATS).
